TNAP act mid DEA – activates human TNAP at intermediate phosphate acceptor concentration. purified TNAP, CDP-star luminescence, 100 mM DEA, 30 min; hits give high values; scale: 0 levamisole-inhibited, 1 vehicle-only enzyme. 64,000 tested, under 10 active. activation factor at 20 µM;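 active = activation factor of at least 2 at 20 µM, relative to controls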
Target sequence (P05186 whole entry, looked up): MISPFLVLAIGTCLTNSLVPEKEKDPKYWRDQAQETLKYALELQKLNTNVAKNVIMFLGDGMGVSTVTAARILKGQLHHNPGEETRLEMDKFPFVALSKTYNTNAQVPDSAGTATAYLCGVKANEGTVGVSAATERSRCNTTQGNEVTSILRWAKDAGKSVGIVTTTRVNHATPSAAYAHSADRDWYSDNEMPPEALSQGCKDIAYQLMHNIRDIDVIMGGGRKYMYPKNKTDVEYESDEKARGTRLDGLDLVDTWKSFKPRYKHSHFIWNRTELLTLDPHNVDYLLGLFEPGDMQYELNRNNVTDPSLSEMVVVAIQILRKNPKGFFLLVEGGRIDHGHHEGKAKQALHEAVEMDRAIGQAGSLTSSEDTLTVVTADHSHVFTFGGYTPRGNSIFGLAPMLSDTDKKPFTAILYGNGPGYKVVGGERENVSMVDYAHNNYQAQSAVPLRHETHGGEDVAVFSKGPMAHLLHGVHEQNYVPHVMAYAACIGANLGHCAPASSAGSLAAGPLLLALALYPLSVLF
HER2 expr 66K – lowers expression of human Her2 kinase; 0.69% of 65,000 active; SKBR-3 HER2 protein level, AlphaScreen, 18-24 h; hits give low values; P04626; AID 645; HER2 level % of control, % at 10 µM;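 active = HER2 level under 5% of the carrier-only control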;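 note: 100% = DMSO carrier and 0% = 500 nM PU-H71 HSP90 inhibitor; lower value means stronger loss of Her2 protein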
BAP1 inh – human BAP1 deubiquitinase inhibition; Q92560; recombinant BAP1, Ub-AMC hydrolysis fluorescence kinetic; hits give low values; activity remaining (% of control), % at 20 µM; 0.48% of 72,000 active; AID 436;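 active = activity remaining at or below 50% of control, provided the compound also passes the data quality filters; inactive = the rest, including low values that fail the filters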;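 note: 100% = DMSO wells rate and 0% = substrate alone blank rate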
Hsp90 block – displaces geldanamycin probe from tumor Hsp90; P07900; NCI-N417 lysate Hsp90, Cy3B-geldanamycin FP displacement; inhibition, % at 30 µM; 0.35% of 64,000 active; AID 429;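 active = inhibition above 50%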;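 note: 0% = tracer plus lysate wells and 100% = tracer alone without lysate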
SK-BR-3 tox 24h – SK-BR-3 proliferation inhibitors. SK-BR-3 viability, CellTiter-Glo ATP luminescence, 24 h; hits give low values. viability, % at 10 µM. 0.47% of 41,000 active;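 active = viability at or below the median of all test compounds minus 3 SD, in both replicates if run twice, cut at about 45% in these data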;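 note: 100% = median untreated cell wells and 0% = median positive control drug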
S1P1 ag pot – activates or potentiates agonism at human S1P1 receptor; P21453; S1P1 CRE-bla cells, forskolin, beta-lactamase FRET, potentiator mode; S1P1 agonist co-added at EC20, 2 nM; 100% = saturating reference agonist, 0% = basal; activation, % at 9.5 µM; 0.57% of 56,000 active;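 active = activation above a cutoff set at the mean activation of all tested compounds plus 3 SD, cut at about 54% in these data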;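 note: forskolin at 4 µM as EC80 and the EC20 agonist is SEW2871; 100% = SEW2871 at its EC100 plus forskolin at EC80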
BAP1 inh confirm – confirmation of human BAP1 enzyme inhibitors | shares compounds with BAP1 inh | 8% of 310 active | % of control activity, % at 20 µM | purified BAP1, Ub-ethyl ester hydrolysis, HPLC; hits give low values | AID 753;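 active = percent of control activity at or below 60%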
Starred values were filed as active, the others as inactive; ? = inconclusive; . = no result given. An excerpt weighted towards active compounds, which were near 1.9% of everything screened.

SMILES	TNAP act mid DEA	HER2 expr 66K	BAP1 inh	Hsp90 block	SK-BR-3 tox 24h	S1P1 ag pot	BAP1 inh confirm
O=c1c2ccccc2nc(COc2ccccc2)n1/N=C/c1ccco1	0.9	117	94	0	94	8	.
COCCn1c(SCC(=O)Nc2nnc(C)s2)nnc1-c1ccncc1	0.8	53	102	0	76	-2	.
CN1CCN(S(=O)(=O)c2ccc(NC(=O)c3cccc(S(=O)(=O)N4CCCC4)c3)cc2)CC1	1	87	98	-2	105	-7	.
CC1(C)CC(=O)C(C=NCCc2ccc(S(N)(=O)=O)cc2)=C(O)C1	0.9	108	100	-3	111	-23	.
Cc1cc(NC(=O)CCC(=O)N(c2ccc(F)cc2)C2(C(=O)NC3CCCCC3)CCCC2)no1	0.9	94	104	-1	88	-1	.
CCOC(=O)Cn1cc(C(=O)c2cccs2)c2ccccc21	0.9	85	107	0	98	.	.
O=c1[nH]c(NCc2ccccc2)nc2c1CCC2	0.9	74	95	-3	94	-7	.
COc1cccc(-c2csc(N3CCN(S(=O)(=O)c4ccc(F)cc4)CC3)n2)c1	0.9	77	49*	-1	101	-4	84
Cc1ccc(-c2nc3cccnc3o2)cc1NC(=O)COc1ccc(Cl)cc1C	0.8	47	27*	-2	58	.	81
O=C(CCN1C(=O)C2CC=C(Cl)CC2C1=O)NC1CCCCC1 (stereo unspecified)	0.9	79	96	-4	69	-11	.
CCOC(=O)Cn1nnnc1CN(Cc1ccc(OC)cc1)Cc1cc2cc(CC)ccc2[nH]c1=O	0.9	64	39*	-4	95	-26	97
Cc1nc(NC2=NCN(Cc3ccccc3)CN2)nc2ccccc12	0.9	90	108	2	79	18	.
CC(C)C(c1nnnn1Cc1ccccc1)N(Cc1ccco1)Cc1cccs1 (stereo unspecified)	0.9	88	66	-4	94	57	.
CC(C)NC(=O)c1cc(-c2ccco2)on1	0.9	88	105	-6	95	-16	.
C1CCC2=NCCCN2CC1	0.9	80	112	1	86	7	.
CCN(CC)CCNC(=O)C1CCN(S(=O)(=O)N2CCCCC2)CC1	0.9	95	115	-7	.	7	.
CC(=O)OC1c2c(ccc3ccc(=O)oc23)OC(C)(C)C1OC(=O)CC(C)C (stereo unspecified)	0.9	107	42*	-1	101	-18	99
COc1ccc(OC)c(CNC(=O)CCN2C(=O)COc3ccccc32)c1	0.9	124	100	-2	.	0	.
O=C(CSc1nc2c(c(=O)n1-c1ccc(Cl)cc1)SCC2)Nc1ccc2c(c1)OCCO2	0.9	79	41*	-4	.	17	49*
CCCCOc1ccccc1NC(=O)Cn1c(-c2nonc2N)nc2ccccc21	0.9	87	31*	1	74	29	83
CN(C)c1ccc(-c2nn3c(-c4ccc(Cl)cc4Cl)nnc3s2)cc1	0.9	51	47*	-2	93	7	106
O=C(CC(SCCO)c1ccc(F)cc1)c1ccco1 (stereo unspecified)	1	20	97	3	100	0	.
Cc1cc2n(n1)C(c1ccco1)Nc1ccccc1-2 (stereo unspecified)	1	87	48*	-6	87	-3	98
CCN(CC)c1ccc2c(C)c(-c3ccc(N)cc3)c(=O)oc2c1	0.9	104	100	2	88	-7	.
O=C(CCCCn1c(=O)c2ccccc2n(CC(=O)Nc2ccc(F)cc2)c1=O)NCc1ccco1	0.9	78	99	1	80	1	.
SMILES	TNAP act mid DEA	HER2 expr 66K	BAP1 inh	Hsp90 block	SK-BR-3 tox 24h	S1P1 ag pot	BAP1 inh confirm
Cc1ccccc1NC(=O)c1cc(S(=O)(=O)N2CCOCC2)ccc1F	0.9	74	123	-5	.	-2	.
N#Cc1c(NC(=O)CCN2C(=O)c3ccccc3C2=O)oc(-c2ccccc2)c1-c1ccccc1	1	85	39*	-1	.	-9	50*
CCCc1cc(=O)oc2cc(C)c(CN3CCCC3)c(O)c12	0.9	89	35*	-8	96	46	116
O=C(c1cccs1)c1ccc(-c2cccs2)s1	0.9	-2.5*	48*	-6	130	0	139
Cc1cc(C)n(-c2ccc(C(=O)OCC(=O)c3ccc(Br)s3)cc2)n1	1	96	44*	-11	.	12	80
COc1ccc(Cn2nnnc2C(c2ccccn2)N2CCN(c3cc(Cl)ccc3C)CC2)cc1 (stereo unspecified)	0.9	87	41*	-3	.	3	84
CC1(C)CC(=O)c2cc(C(=O)NC3CCSC3=O)c(=O)n(-c3ccccc3)c2C1 (stereo unspecified)	0.9	94	50*	-3	85	-9	74
Cc1cccc(OCC(O)CN2CCN(C3CCCCC3)CC2)c1 (stereo unspecified)	0.9	90	102	-3	85	-3	.
Cc1ccc(-n2ncc3c(=O)n(CC(=O)Nc4cccc(Cl)c4)cnc32)cc1C	1.1	86	42*	1	89	-32	79
CCCn1c(SCC(=O)Nc2ccccc2CC)nnc1C(C)C	1	76	89	-2	88	-5	.
CC(C)(O)C1=NOC(c2ccccc2)C1 (stereo unspecified)	0.9	134	108	-2	.	-16	.
N#Cc1c(NC(=O)CN2CCN(S(=O)(=O)c3ccc4c(c3)OCCO4)CC2)sc2c1CCC2	0.9	94	44*	-13	81	-7	104
Fc1ccccc1CSc1nnc(-c2ccccc2)o1	0.9	86	128	-2	92	.	.
COc1ccc(C2CC(=O)N3CN(c4ccc(C)c(Cl)c4)CSC3=C2C#N)cc1OC (stereo unspecified)	1	113	45*	1	.	-26	?
COc1ccc2[nH]c(=O)c(CN(Cc3ccccc3OC)Cc3nnnn3CC3CCCO3)cc2c1 (stereo unspecified)	1	102	.	0	.	2	.
COc1ccc(C(=O)Nc2nnc(Cc3cccs3)s2)cc1OC	0.9	90	98	-6	102	-16	.
CC1Cc2ccccc2N1C(=O)c1cc2c(=O)n3ccccc3nc2n1C (stereo unspecified)	0.9	75	47*	-4	87	-57	116
COc1ccc(CNS(=O)(=O)c2ccc(S(=O)(=O)N3CCCCC3)cc2)cc1	0.9	102	46*	-3	74	-51	?
CC(C)CNC(=O)CSc1nnc(CN2CCCCCC2=O)n1-c1ccccn1	1	136	135	-4	.	-45	.
Cc1ccccc1N1CCN(c2ncnc3c2cnn3Cc2ccc(Cl)cc2)CC1	1	63	44*	-1	74	10	140
CCOC(=O)c1[nH]c(CSc2nnc(-c3ccc(OC)cc3)o2)c(C(=O)OCC)c1C	0.9	83	37*	-4	65	.	138
O=C(O)Cn1cc(C(=O)c2cccs2)c2ccccc21	0.9	80	28*	-6	99	-19	148

Bioassay records as filed in PubChem.
